{"source": "PubChem BioAssay AID1159580", "about": "(chemical genetic matrix, 2015)", "assay": "chemical genetic growth profiling, strain panel (AID 1159580);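 further: tested at 20 µM; growth read once vehicle control cultures reached saturation at 30 °C; 1 = growth at the plate median or of vehicle wells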", "conditions": "S. cerevisiae deletion strains, growth OD", "note": "Among all 5,500 compounds or so, about 2,000 (36%) were called active. Roughly 18% stayed inconclusive and do not appear here. The list shows a part of the results. Unmarked numbers belong to inactive results. No stated cut-off is given here; in the data, active means normalized growth mostly below about 0.91 (no sharp cut-off); inconclusive means no clear call, values can overlap the other calls; inactive means mostly above about 0.92.", "data": [{"smiles": "Clc1ccc(C(OCCN2CCCCC2)c2ccccc2)cc1", "note": "(stereo not drawn)", "values": [{"measurement": "normalized growth", "setting": "locus YAL013W, strain DEP1, stronger effect = lower value", "result": 1}, {"measurement": "normalized growth", "setting": "locus YAL021C, strain ccr4, stronger effect = lower value", "result": 0.954}, {"measurement": "normalized growth", "setting": "locus YAL026C, strain drs2, stronger effect = lower value", "result": 1.02}, {"measurement": "normalized growth", "setting": "locus YAL030W, strain snc1, stronger effect = lower value", "result": 1.01}, {"measurement": "normalized growth", "setting": "locus YBL061C, strain skt5, stronger effect = lower value", "result": 1.02}, {"measurement": "normalized growth", "setting": "locus YBR009C, strain hhf1, stronger effect = lower value", "result": 1}, {"measurement": "normalized growth", "setting": "locus YBR021W, strain FUR4, stronger effect = lower value", "result": "0.833 (active)"}, {"measurement": "normalized growth", "setting": "locus YBR023C, strain chs3, stronger effect = lower value", "result": 1.02}, {"measurement": "normalized growth", "setting": "locus YBR171W, strain sec66, stronger effect = lower value", "result": 1.02}, {"measurement": "normalized growth", "setting": "locus YBR229C, strain ROT2, stronger effect = lower value", "result": 0.999}, {"measurement": "normalized growth", "setting": "locus YBR231C, strain swc5, stronger effect = lower value", "result": 1.01}, {"measurement": "normalized growth", "setting": "locus YBR279W, strain paf1, stronger effect = lower value", "result": 1.02}, {"measurement": "normalized growth", "setting": "locus YCL011C, strain gbp2, stronger effect = lower value", "result": 1.03}, {"measurement": "normalized growth", "setting": "locus YCL016C, strain dcc1, stronger effect = lower value", "result": 1.03}, {"measurement": "normalized growth", "setting": "locus YCL029C, strain bik1, stronger effect = lower value", "result": 1.01}, {"measurement": "normalized growth", "setting": "locus YCL061C, strain MRC1, stronger effect = lower value", "result": 1.02}, {"measurement": "normalized growth", "setting": "locus YCL069W, strain vba3, stronger effect = lower value", "result": 1.02}, {"measurement": "normalized growth", "setting": "locus YCR088W, strain abp1, stronger effect = lower value", "result": 1.02}, {"measurement": "normalized growth", "setting": "locus YDL005C, strain med2, stronger effect = lower value", "result": 1.01}, {"measurement": "normalized growth", "setting": "locus YDL035C, strain GPR1, stronger effect = lower value", "result": 0.986}, {"measurement": "normalized growth", "setting": "locus YDL040C, strain nat1, stronger effect = lower value", "result": 1.02}, {"measurement": "normalized growth", "setting": "locus YDL074C, strain BRE1, stronger effect = lower value", "result": 0.947}, {"measurement": "normalized growth", "setting": "locus YDL101C, strain DUN1, stronger effect = lower value", "result": 1}, {"measurement": "normalized growth", "setting": "locus YDL134C, strain PPH21, stronger effect = lower value", "result": 0.995}, {"measurement": "normalized growth", "setting": "locus YDL185W, strain tfp1, stronger effect = lower value", "result": 1}, {"measurement": "normalized growth", "setting": "locus YDL192W, strain arf1, stronger effect = lower value", "result": 1.01}, {"measurement": "normalized growth", "setting": "locus YDR001C, strain nth1, stronger effect = lower value", "result": 1.02}, {"measurement": "normalized growth", "setting": "locus YDR069C, strain doa4, stronger effect = lower value", "result": 0.969}, {"measurement": "normalized growth", "setting": "locus YDR101C, strain arx1, stronger effect = lower value", "result": 0.982}, {"measurement": "normalized growth", "setting": "locus YDR137W, strain rgp1, stronger effect = lower value", "result": "1.21 [resistant] (active)"}, {"measurement": "normalized growth", "setting": "locus YDR150W, strain NUM1, stronger effect = lower value", "result": 1.01}, {"measurement": "normalized growth", "setting": "locus YDR159W, strain sac3, stronger effect = lower value", "result": 1.03}, {"measurement": "normalized growth", "setting": "locus YDR162C, strain NBP2, stronger effect = lower value", "result": 0.993}, {"measurement": "normalized growth", "setting": "locus YDR195W, strain ref2", "result": 1.07}, {"measurement": "normalized growth", "setting": "locus YDR297W, strain sur2, stronger effect = lower value", "result": 1.03}, {"measurement": "normalized growth", "setting": "locus YDR318W, strain mcm21, stronger effect = lower value", "result": 0.983}, {"measurement": "normalized growth", "setting": "locus YDR334W, strain swr1, stronger effect = lower value", "result": 1.03}, {"measurement": "normalized growth", "setting": "locus YDR335W, strain msn5, stronger effect = lower value", "result": 1.03}, {"measurement": "normalized growth", "setting": "locus YDR388W, stronger effect = lower value", "result": "0.924 (active)"}, {"measurement": "normalized growth", "setting": "locus YDR392W, strain spt3, stronger effect = lower value", "result": 1.04}, {"measurement": "normalized growth", "setting": "locus YDR502C, strain sam2, stronger effect = lower value", "result": 0.983}, {"measurement": "normalized growth", "setting": "locus YEL003W, strain gim4, stronger effect = lower value", "result": 1.01}, {"measurement": "normalized growth", "setting": "locus YEL037C, strain rad23, stronger effect = lower value", "result": 1.02}, {"measurement": "normalized growth", "setting": "locus YEL061C, strain CIN8 (second series), stronger effect = lower value", "result": 1.03}, {"measurement": "normalized growth", "setting": "locus YEL061C, strain CIN8, stronger effect = lower value", "result": 1.01}, {"measurement": "normalized growth", "setting": "locus YER015W, strain faa2, stronger effect = lower value", "result": 1.02}, {"measurement": "normalized growth", "setting": "locus YER016W, strain bim1, stronger effect = lower value", "result": 1.02}, {"measurement": "normalized growth", "setting": "locus YER110C, stronger effect = lower value", "result": 1}, {"measurement": "normalized growth", "setting": "locus YER111C, strain swi4, stronger effect = lower value", "result": 1.01}, {"measurement": "normalized growth", "setting": "locus YER155C, strain BEM2 (second series), stronger effect = lower value", "result": 1.01}, {"measurement": "normalized growth", "setting": "locus YER155C, strain BEM2, stronger effect = lower value", "result": 1}, {"measurement": "normalized growth", "setting": "locus YER167W, strain BCK2, stronger effect = lower value", "result": 0.998}, {"measurement": "normalized growth", "setting": "locus YFR010W, strain ubp6, stronger effect = lower value", "result": 0.986}, {"measurement": "normalized growth", "setting": "locus YGL078C, strain dbp3, stronger effect = lower value", "result": 0.99}, {"measurement": "normalized growth", "setting": "locus YGL086W, strain mad1, stronger effect = lower value", "result": 0.974}, {"measurement": "normalized growth", "setting": "locus YGL167C, strain pmr1, stronger effect = lower value", "result": 1.02}, {"measurement": "normalized growth", "setting": "locus YGL173C, strain kem1, stronger effect = lower value", "result": 1.01}, {"measurement": "normalized growth", "setting": "locus YGL227W, strain vid30, stronger effect = lower value", "result": 1.02}, {"measurement": "normalized growth", "setting": "locus YGL240W, strain doc1, stronger effect = lower value", "result": 1.02}, {"measurement": "normalized growth", "setting": "locus YGL248W, strain PDE1, stronger effect = lower value", "result": 0.99}, {"measurement": "normalized growth", "setting": "locus YGL253W, strain hxk2, stronger effect = lower value", "result": 1.02}, {"measurement": "normalized growth", "setting": "locus YGR078C, strain PAC10, stronger effect = lower value", "result": 0.977}, {"measurement": "normalized growth", "setting": "locus YGR135W, strain pre9, stronger effect = lower value", "result": 0.951}, {"measurement": "normalized growth", "setting": "locus YGR229C, strain SMI1, stronger effect = lower value", "result": 0.901}, {"measurement": "normalized growth", "setting": "locus YGR252W, strain gcn5, stronger effect = lower value", "result": 0.888}, {"measurement": "normalized growth", "setting": "locus YHR013C, strain ard1, stronger effect = lower value", "result": 0.895}, {"measurement": "normalized growth", "setting": "locus YHR027C, strain rpn1, stronger effect = lower value", "result": 1.03}, {"measurement": "normalized growth", "setting": "locus YHR030C, strain SLT2, stronger effect = lower value", "result": 1}, {"measurement": "normalized growth", "setting": "locus YHR079C, strain IRE1 (second series), stronger effect = lower value", "result": 0.994}, {"measurement": "normalized growth", "setting": "locus YHR094C, strain hxt1, stronger effect = lower value", "result": 0.997}, {"measurement": "normalized growth", "setting": "locus YHR129C, strain ARP1, stronger effect = lower value", "result": 1}, {"measurement": "normalized growth", "setting": "locus YHR142W, strain chs7, stronger effect = lower value", "result": 1.01}, {"measurement": "normalized growth", "setting": "locus YHR200W, strain rpn10, stronger effect = lower value", "result": 0.989}, {"measurement": "normalized growth", "setting": "locus YIL066C, strain RNR3, stronger effect = lower value", "result": 0.988}, {"measurement": "normalized growth", "setting": "locus YIL073C, strain SPO22, stronger effect = lower value", "result": 1.12}, {"measurement": "normalized growth", "setting": "locus YIL125W, strain kgd1, stronger effect = lower value", "result": 1}, {"measurement": "normalized growth", "setting": "locus YIR030C, strain dcg1, stronger effect = lower value", "result": 0.996}, {"measurement": "normalized growth", "setting": "locus YJL092W, strain hpr5, stronger effect = lower value", "result": 1.02}, {"measurement": "normalized growth", "setting": "locus YJL095W, strain BCK1 (second series), stronger effect = lower value", "result": 1.03}, {"measurement": "normalized growth", "setting": "locus YJL095W, strain BCK1, stronger effect = lower value", "result": 0.913}, {"measurement": "normalized growth", "setting": "locus YJL115W, strain asf1, stronger effect = lower value", "result": 1.02}, {"measurement": "normalized growth", "setting": "locus YJL129C, strain trk1, stronger effect = lower value", "result": 1.04}, {"measurement": "normalized growth", "setting": "locus YJL134W, strain LCB3, stronger effect = lower value", "result": 1}, {"measurement": "normalized growth", "setting": "locus YJL154C, strain vps35, stronger effect = lower value", "result": 1.01}, {"measurement": "normalized growth", "setting": "locus YJL164C, strain tpk1, stronger effect = lower value", "result": 1.02}, {"measurement": "normalized growth", "setting": "locus YJL166W, strain qcr8, stronger effect = lower value", "result": 1.01}, {"measurement": "normalized growth", "setting": "locus YJL168C, strain set2, stronger effect = lower value", "result": 1}, {"measurement": "normalized growth", "setting": "locus YJL187C, strain SWE1 (second series), stronger effect = lower value", "result": 0.983}]}]}
